The list is not random: actives were taken first. Their share in the collection is about 19%.
DT40 TDP1 CPT: qHTS for Inhibitors of human tyrosyl-DNA phosphodiesterase 1 (TDP1): qHTS in cells in presence of CPT; Potency, µM (top dose mostly 46.2 µM), most hits filed as inhibitors; AID 686979, 2013; 12% of 420,000 active; chicken DT40 Tdp1-/-;hTDP1 cells + 20 nM CPT, ATP luminescence, 48 h; also: nearly all actives have a fitted effect of over 55% in size
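Chicken DT40 Tdp1-/- cells complemented with human TDP1, 400 cells/well, exposed to compounds plus 20 nM camptothecin for at least 48 h at 37 C; viability read as ATP content by CellTiter-Glo luminescence.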
IL-1B inflam inh: qHTS for Inhibitors of Inflammasome Signaling: IL-1-beta AlphaLISA Primary Screen; THP-1 LPS/ATP IL-1B secretion, AlphaLISA, 16 h; stronger effect = lower value; activity change, % at 57.5 µM; 4.7% of 360,000 active; AID 743279, 2014; in the data active = activity change below about -50%; inconclusive = mostly about -30% to -49%
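Secreted IL-1B measured by AlphaLISA bead assay after 16 h compound exposure of THP-1 cells; compounds (final up to 57.5 uM) added 1 h before LPS (250 ng/mL) and ATP (1.25 mM) stimulation; lower signal means less secretion.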
HepG2 tox: qHTS for Inhibitors of TGF-b: Cytotox Counterscreen. AID 588856, 2011. Potency, µM (series often up to 46.1 µM), actives largely listed as cytotoxic. HepG2 CAGA-GFP viability, ATP luminescence, 18 h. 0.76% of 410,000 active
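CellTiter-Glo luminescence gave cytotoxicity after 18 hours at 37 degrees C. The cells were HepG2 CAGA-GFP in 1% FBS DMEM, stimulated with 500 pg/mL TGF-beta after compound addition. %Activity was normalised to no-cell wells (complete cell-killing) and DMSO (no toxicity), and curves were fitted and classified.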
TGFb SMAD3 inh: qHTS for Inhibitors of TGF-b; HepG2 CAGA-GFP TGF-b/SMAD3 reporter, GFP fluorescence, 18 h; TGF-beta stimulated, 500 pg/mL final; Potency, µM (highest dose often 46.1 µM), hits mostly inhibitors; 1.2% of 410,000 active; also: nearly all actives have a fitted effect of over 65% in size
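Inhibition was scored as loss of TGF-beta-induced (500 pg/mL final, 18 hours, 37 degrees C) GFP in HEPG2 cells carrying a CAGA-GFP reporter, in DMEM with 1% FBS. Well GFP was summed per cell; Activity was normalised to unstimulated and stimulated DMSO wells, then concentration-response fitting.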
TDP1 cell noCPT: qHTS for Inhibitors of human tyrosyl-DNA phosphodiesterase 1 (TDP1): qHTS in cells in absence of CPT; Potency, µM (doses to about 46.2 µM), hits mostly inhibitors; DT40 Tdp1-/- hTDP1 cells, no CPT, ATP luminescence, 48 h; 15% of 420,000 active; also: nearly all actives have a fitted effect of over 55% in size
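Luminescent ATP content (CellTiter-Glo) served as the growth readout. Knockout chicken DT40 cells expressing human TDP1 were exposed to compounds without camptothecin for a minimum 48 hr at 37 °C.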
TDP1 inh: qHTS Assay for Inhibitors of Tyrosyl-DNA Phosphodiesterase (TDP1); Tyrosyl-DNA phosphodiesterase 1 (Homo sapiens), Q9NUW8; recombinant TDP1, AlphaScreen DNA substrate cleavage; Potency, µM (series often up to 130 µM), actives largely listed as inhibitors; 0.28% of 350,000 active; also: nearly all actives have a fitted effect of over 40% in size
Target sequence (Q9NUW8 whole entry, looked up): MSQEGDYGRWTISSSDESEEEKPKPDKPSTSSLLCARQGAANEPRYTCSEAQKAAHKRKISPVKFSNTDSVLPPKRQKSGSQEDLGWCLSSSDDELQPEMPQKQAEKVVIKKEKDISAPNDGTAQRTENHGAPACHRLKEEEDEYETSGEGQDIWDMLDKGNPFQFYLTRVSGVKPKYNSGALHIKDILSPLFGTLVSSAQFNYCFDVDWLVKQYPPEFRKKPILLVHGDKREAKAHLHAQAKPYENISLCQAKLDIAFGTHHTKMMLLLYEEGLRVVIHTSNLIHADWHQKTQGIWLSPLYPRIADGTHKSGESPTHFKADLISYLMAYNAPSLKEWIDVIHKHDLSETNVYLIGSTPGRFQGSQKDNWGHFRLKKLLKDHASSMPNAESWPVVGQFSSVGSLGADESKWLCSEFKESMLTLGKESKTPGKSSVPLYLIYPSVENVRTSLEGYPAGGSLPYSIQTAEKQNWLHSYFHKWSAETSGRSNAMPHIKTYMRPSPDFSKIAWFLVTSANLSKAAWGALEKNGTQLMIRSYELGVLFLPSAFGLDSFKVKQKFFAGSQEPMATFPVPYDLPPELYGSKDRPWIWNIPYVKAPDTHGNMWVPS
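Here, a 5' biotin and 3' phosphotyrosine-FITC DNA oligonucleotide reports Tdp1 activity: intact substrate bridges AlphaScreen beads, while cleavage leaves a 3' phosphate and drops signal. All incubations at room temperature.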
Of the large screens only hits and unclear results are named; the others gave an inactive call; ! = not confirmed by another sample. Unless noted, calls follow the shape of the dose curve; as a rule, active = well fitted curve in the direction sought with a large enough effect; inconclusive = small, poorly fitted or top-dose-only effect, or another doubt; inactive = no such curve, though single readings can be large; an effect the other way counts as inactive or inconclusive.

CC1=C(C(=O)OC2CCCC2)C(c2coc3ccc(C)cc3c2=O)C2=C(CCCC2=O)N1 (stereo unspecified)	DT40 TDP1 CPT inconclusive, TDP1 cell noCPT 21µM
COc1cc(C(=O)NC(=S)Nc2ccc(Cc3ccncc3)cc2)cc(OC)c1OC	DT40 TDP1 CPT inconclusive, TGFb SMAD3 inh inconclusive, TDP1 cell noCPT inconclusive (no result: TDP1 inh)
COc1ccc(-c2ccc3c(c2)c(C#Cc2ccsc2)c(-c2cc(OC)cc(OC)c2)n3C)cc1	TDP1 cell noCPT inconclusive
Cc1cc(CSC(=N)N)c(CSC(=N)N)cc1C	DT40 TDP1 CPT inconclusive, TDP1 cell noCPT 23.1µM
CCOc1c(Cl)cc(Cl)cc1CNCCSc1nnnn1C	DT40 TDP1 CPT inconclusive, TDP1 cell noCPT inconclusive (no result: IL-1B inflam inh)
C=C(C(=O)c1ccccc1)C(NC(C)(C)C)c1ccccc1 (stereo unspecified)	DT40 TDP1 CPT 2.06µM, IL-1B inflam inh -101.5, TGFb SMAD3 inh inconclusive, TDP1 cell noCPT 2.31µM (no result: TDP1 inh)
CC1CN(c2nn3c(=O)c4ccccc4nc3c3ccccc23)CC(C)O1 (stereo unspecified)	DT40 TDP1 CPT 8.2µM, IL-1B inflam inh -63, TGFb SMAD3 inh inconclusive, TDP1 cell noCPT 5.8µM
CCCCNCC(O)(c1ccc(Cl)cc1)c1ccc(Cl)cc1	DT40 TDP1 CPT 15µM, IL-1B inflam inh -132, TDP1 cell noCPT 23µM
CCc1ccccc1NC(=O)Nc1nnc(N(CC)c2ccccc2)s1	DT40 TDP1 CPT inconclusive, TGFb SMAD3 inh inconclusive, TDP1 cell noCPT inconclusive (no result: IL-1B inflam inh)
N#Cc1c[nH]n2c(NC3CCCCC3)c(-c3cccc(Cl)c3)nc12	DT40 TDP1 CPT inconclusive, TDP1 cell noCPT inconclusive (no result: IL-1B inflam inh)
O=C(N/N=C1/C(=O)c2cccc3cccc1c23)c1ccc(Cl)cc1	DT40 TDP1 CPT 4.11µM, TDP1 cell noCPT 4.61µM (no result: TDP1 inh)
Cn1c(SCC(=O)O)nc2ccccc2c1=O	none
COc1cc(N2C(=O)NC3CC2(C)Oc2ccccc23)cc(OC)c1OC (stereo unspecified)	none
COc1ccc2[nH]c3c(c2c1)CCN1C(=O)C(CC(=O)NC/C=C(\C)CCC=C(C)C)C[C@H](C(=O)N2CCCCC2)[C@@]31C (stereo partly specified)	none (no result: DT40 TDP1 CPT, IL-1B inflam inh, HepG2 tox, TGFb SMAD3 inh, TDP1 cell noCPT)
CCCN(Cc1cccs1)C(=O)Nc1cc(Cl)c(OC)cc1OC	DT40 TDP1 CPT inconclusive, TDP1 cell noCPT inconclusive (no result: IL-1B inflam inh)
C=C[C@]1(C)Cc2occ(C)c2C[C@H]1C(=C)C(=O)O	none (no result: IL-1B inflam inh, HepG2 tox, TGFb SMAD3 inh)
COc1ccccc1CN(C)C(=O)c1ccc(COc2ccccc2)cc1	DT40 TDP1 CPT 16.4µM, IL-1B inflam inh -75.7, TGFb SMAD3 inh inconclusive, TDP1 cell noCPT inconclusive
CCOc1ccc(CCNC(=O)CS(=O)Cc2nc(-c3ccc(C)cc3)oc2C)cc1OCC (stereo unspecified)	DT40 TDP1 CPT 16µM!, TGFb SMAD3 inh inconclusive, TDP1 cell noCPT inconclusive
COC(=O)C1CC1C(NC(=O)[C@@H]1CCCN1)c1ccccc1 (stereo partly specified)	none (no result: DT40 TDP1 CPT, IL-1B inflam inh, HepG2 tox, TGFb SMAD3 inh, TDP1 cell noCPT)
COc1ccccc1NC(=O)C1CCN(S(=O)(=O)c2cn(C)cn2)CC1	none (no result: IL-1B inflam inh)
Cc1ccc(Nc2ncc3c(n2)CC(C)(C)CC3=O)cc1	DT40 TDP1 CPT inconclusive, IL-1B inflam inh inconclusive, TDP1 cell noCPT inconclusive
CCOCCCNC(=O)/C(C#N)=C/c1ccc(-c2ccc(S(=O)(=O)N3CCOCC3)cc2)o1	DT40 TDP1 CPT 11.6µM, TDP1 cell noCPT 8.2µM
CC1(Cc2ccccc2Cl)C(=O)Nc2c(Cl)cccc21 (stereo unspecified)	DT40 TDP1 CPT 29µM, TDP1 cell noCPT inconclusive (no result: TDP1 inh)
Cc1ccc(C)c(Nc2nn3c(=O)c4cc5c(cc4nc3s2)OCO5)c1	DT40 TDP1 CPT 16µM, TDP1 cell noCPT 18µM (no result: IL-1B inflam inh)
Cc1ccc(NC(=O)Nc2nnc(SCC(=O)N3CCCCC3)s2)cc1	DT40 TDP1 CPT inconclusive, TDP1 cell noCPT inconclusive (no result: IL-1B inflam inh)
CCOc1ccccc1NC(=O)C1CCN(S(=O)(=O)c2ccc3c(c2)CC(C)N3C(C)=O)CC1 (stereo unspecified)	DT40 TDP1 CPT inconclusive, TGFb SMAD3 inh inconclusive, TDP1 cell noCPT inconclusive (no result: IL-1B inflam inh)

High-throughput results: PubChem BioAssay, National Center for Advancing Translational Sciences (NCATS)
